Holding throughout (test): DAPPL (digital affinity profiling via proximity ligation, sequencing); 10 mM Tris-HCl pH 7.5, 50 mM NaCl, 1 mM DTT, 4% glycerol, room temperature, 30 min; GST-TFs on glutathione beads, 16-mer random dsDNA library, 0.1% formaldehyde crosslink after washing; high values mean tight binding
Details in all cases: protein: recombinant; tags: N-terminal GST; dsDNA, one strand shown

One test addresses T1, ELF3 (Homo sapiens, UniProt P78545 1-371).
T1 sequence: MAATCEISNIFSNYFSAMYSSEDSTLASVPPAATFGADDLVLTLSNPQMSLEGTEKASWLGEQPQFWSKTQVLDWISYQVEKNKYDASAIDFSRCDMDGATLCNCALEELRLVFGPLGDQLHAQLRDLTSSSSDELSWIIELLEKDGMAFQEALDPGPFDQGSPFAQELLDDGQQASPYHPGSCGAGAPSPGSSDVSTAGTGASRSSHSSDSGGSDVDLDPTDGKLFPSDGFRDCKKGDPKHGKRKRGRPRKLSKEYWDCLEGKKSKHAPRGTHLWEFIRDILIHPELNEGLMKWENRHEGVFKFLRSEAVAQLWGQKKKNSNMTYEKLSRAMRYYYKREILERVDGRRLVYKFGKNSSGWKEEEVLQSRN
In short, it runs like this:
(§1)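 Human transcription factors carrying a GST fusion were produced in yeast, bound to glutathione beads, tagged with DNA barcodes and pooled together with a tag-only sample. Each pool was held with 200 nmole of a random double-stranded 16-mer DNA library in Tris/NaCl/DTT/glycerol buffer for 30 min at room temperature, then washed, crosslinked in 0.1% formaldehyde, proximity-ligated with BsaI/T4 ligase (1 h, 37 °C), PCR-amplified and sequenced on an Illumina NextSeq500. Binding signal is the read frequency of each hexamer for a given factor divided by its frequency in the tag-only sample.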

The target of the next test is CRX (Homo sapiens, UniProt O43186 1-299). A digest of the protocol:
as §1

The next test deals with ETV1 (Homo sapiens, UniProt P50549 1-477). In short, it runs like this: as §1
Sequence of ETV1 (P50549 whole entry): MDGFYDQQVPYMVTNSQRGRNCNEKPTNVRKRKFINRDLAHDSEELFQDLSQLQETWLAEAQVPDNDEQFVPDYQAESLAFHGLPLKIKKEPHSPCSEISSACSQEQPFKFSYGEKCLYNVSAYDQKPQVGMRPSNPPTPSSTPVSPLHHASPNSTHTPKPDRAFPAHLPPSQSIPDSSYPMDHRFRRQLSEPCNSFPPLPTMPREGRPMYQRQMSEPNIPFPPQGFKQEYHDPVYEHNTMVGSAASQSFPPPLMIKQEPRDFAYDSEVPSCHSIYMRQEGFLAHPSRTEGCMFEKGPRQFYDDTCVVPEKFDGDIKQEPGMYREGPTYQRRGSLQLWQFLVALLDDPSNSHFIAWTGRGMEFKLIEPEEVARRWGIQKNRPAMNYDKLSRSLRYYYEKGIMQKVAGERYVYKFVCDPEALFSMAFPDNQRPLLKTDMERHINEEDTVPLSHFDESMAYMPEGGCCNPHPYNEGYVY
The target in the next test is T2, ERF (Homo sapiens, UniProt P50548 1-548).
T2 sequence: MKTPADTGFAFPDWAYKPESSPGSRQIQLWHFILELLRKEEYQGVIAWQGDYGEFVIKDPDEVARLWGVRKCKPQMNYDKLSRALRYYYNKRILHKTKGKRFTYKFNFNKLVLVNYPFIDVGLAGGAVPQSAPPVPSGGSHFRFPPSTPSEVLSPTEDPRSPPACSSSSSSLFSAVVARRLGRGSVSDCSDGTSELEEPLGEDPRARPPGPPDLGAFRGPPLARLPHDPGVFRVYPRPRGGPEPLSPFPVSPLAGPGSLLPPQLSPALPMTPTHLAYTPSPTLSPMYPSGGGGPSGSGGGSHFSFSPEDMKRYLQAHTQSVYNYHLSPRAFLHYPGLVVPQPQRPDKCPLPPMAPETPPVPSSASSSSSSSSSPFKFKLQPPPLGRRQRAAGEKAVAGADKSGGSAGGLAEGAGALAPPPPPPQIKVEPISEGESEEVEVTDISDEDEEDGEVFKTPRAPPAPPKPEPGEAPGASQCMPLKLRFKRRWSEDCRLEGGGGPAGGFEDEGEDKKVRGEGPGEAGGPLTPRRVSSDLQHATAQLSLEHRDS
A digest of the protocol:
as §1

The target in another test is T3, ETV3L (Homo sapiens, UniProt Q6ZN32 1-361).
T3 sequence: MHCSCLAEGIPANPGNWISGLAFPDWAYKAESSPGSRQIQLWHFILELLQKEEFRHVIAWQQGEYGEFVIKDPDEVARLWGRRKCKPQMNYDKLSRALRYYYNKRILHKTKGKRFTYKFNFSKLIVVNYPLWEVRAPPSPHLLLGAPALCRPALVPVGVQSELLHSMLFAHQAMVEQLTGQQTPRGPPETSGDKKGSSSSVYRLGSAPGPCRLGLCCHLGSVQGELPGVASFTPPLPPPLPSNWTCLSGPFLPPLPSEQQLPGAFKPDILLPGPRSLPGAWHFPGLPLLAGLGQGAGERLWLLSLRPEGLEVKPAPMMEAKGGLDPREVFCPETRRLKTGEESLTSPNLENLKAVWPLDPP
A digest of the protocol:
as §1

A further test has as its target T4, SPDEF (Homo sapiens, UniProt O95238 1-335).
T4 sequence: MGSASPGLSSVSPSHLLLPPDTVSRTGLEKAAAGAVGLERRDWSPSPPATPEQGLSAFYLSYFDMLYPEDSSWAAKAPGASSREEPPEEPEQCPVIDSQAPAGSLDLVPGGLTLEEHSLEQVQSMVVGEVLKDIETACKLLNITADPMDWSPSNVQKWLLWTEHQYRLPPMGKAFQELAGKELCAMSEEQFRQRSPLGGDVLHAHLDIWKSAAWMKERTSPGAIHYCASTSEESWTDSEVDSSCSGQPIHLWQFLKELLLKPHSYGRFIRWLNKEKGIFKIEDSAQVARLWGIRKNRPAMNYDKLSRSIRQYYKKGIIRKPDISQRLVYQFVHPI
In short, it runs like this: as §1

For a further test, the target named is T5, ETV7 (Homo sapiens, UniProt Q9Y603 1-341).
T5 sequence: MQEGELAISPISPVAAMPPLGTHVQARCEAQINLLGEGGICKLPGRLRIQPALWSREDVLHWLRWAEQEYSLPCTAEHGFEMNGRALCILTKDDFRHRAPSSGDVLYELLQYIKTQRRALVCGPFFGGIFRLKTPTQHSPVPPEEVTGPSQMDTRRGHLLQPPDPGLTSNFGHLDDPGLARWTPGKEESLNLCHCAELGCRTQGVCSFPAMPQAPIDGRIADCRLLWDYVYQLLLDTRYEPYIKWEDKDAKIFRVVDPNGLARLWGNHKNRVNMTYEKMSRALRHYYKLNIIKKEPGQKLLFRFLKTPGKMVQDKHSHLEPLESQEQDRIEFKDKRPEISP
A digest of the protocol: as §1

The next test has as its target T6, ELF5 (Homo sapiens, UniProt Q9UKW6-2 1-255).
T6 sequence: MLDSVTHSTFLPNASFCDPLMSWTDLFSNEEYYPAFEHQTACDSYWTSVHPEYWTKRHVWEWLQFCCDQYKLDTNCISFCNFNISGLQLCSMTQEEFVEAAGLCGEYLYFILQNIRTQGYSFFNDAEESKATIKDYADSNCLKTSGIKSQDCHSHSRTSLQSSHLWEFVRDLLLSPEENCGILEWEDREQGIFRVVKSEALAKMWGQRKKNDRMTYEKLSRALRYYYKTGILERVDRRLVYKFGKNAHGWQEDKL
A digest of the protocol:
as §1

In another test the target is T7, ETV3 (Homo sapiens, UniProt P41162-2 1-143).
T7 sequence: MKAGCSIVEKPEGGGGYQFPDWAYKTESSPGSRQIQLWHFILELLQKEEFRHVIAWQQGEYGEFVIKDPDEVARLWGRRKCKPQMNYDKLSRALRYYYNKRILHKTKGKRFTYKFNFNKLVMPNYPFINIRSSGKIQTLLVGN
A digest of the protocol: as §1

Sequence of CRX (O43186 whole entry): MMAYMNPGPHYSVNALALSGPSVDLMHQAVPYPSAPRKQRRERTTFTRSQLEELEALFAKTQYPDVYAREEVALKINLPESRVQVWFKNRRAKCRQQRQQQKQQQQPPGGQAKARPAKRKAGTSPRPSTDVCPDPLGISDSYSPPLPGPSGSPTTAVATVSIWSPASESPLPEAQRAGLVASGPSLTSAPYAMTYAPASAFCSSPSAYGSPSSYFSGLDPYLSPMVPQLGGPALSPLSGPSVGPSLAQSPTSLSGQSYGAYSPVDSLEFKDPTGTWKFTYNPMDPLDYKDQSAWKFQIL

GCGAAT: the binding signal with ELF3 was 1.12 fold enrichment (6-mer frequency, TF over GST control); with CRX, 1.08 fold enrichment (6-mer frequency, TF over GST control); in the test with ETV1, 1.04 fold enrichment (6-mer frequency, TF over GST control); in the test with ERF, 1.05 fold enrichment (6-mer frequency, TF over GST control); with ETV3L it was 1.06 fold enrichment (6-mer frequency, TF over GST control); in the test with SPDEF, 1.08 fold enrichment (6-mer frequency, TF over GST control). Besides, the binding signal with ETV7 is 1.04 fold enrichment (6-mer frequency, TF over GST control); with ELF5 it was 1.04 fold enrichment (6-mer frequency, TF over GST control); with ETV3, 1.07 fold enrichment (6-mer frequency, TF over GST control).

The values are drawn from article PMC7862700, “An all-to-all approach to the identification of sequence-specific readers for epigenetic DNA modifications on cytosine”.
